# PubChem BioAssay AID588683 (Broad Institute, 2011)
# Entries with a potency or affinity are not part of this list. Active and inactive are the calls of the source. No rule for the calls is given here.
# Molecular target: Kelch-like ECH-associated protein 1 (Homo sapiens) + Nuclear factor erythroid 2-related factor 2 (Homo sapiens) (UniProt Q14145+Q16236)
# Test: Keap1-Nrf2 protein-protein interaction inhibitors, dose response, biochemical, fluorescence polarization, cherry-picked samples (AID 588683);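 also: Kelch domain of Keap1 binding a fluorescein-labelled 9mer Nrf2 peptide; more negative means stronger inhibition of peptide binding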
# Settings: Keap1/Nrf2 peptide fluorescence polarization, plate reader; series mostly up to 26 µM; activity change, negative = inhibition: at the top concentration
# Sequence of Kelch-like ECH-associated protein 1 (Homo sapiens) + Nuclear factor erythroid 2-related factor 2 (Homo sapiens) (Q14145 whole entry, looked up, the tested form may be a part): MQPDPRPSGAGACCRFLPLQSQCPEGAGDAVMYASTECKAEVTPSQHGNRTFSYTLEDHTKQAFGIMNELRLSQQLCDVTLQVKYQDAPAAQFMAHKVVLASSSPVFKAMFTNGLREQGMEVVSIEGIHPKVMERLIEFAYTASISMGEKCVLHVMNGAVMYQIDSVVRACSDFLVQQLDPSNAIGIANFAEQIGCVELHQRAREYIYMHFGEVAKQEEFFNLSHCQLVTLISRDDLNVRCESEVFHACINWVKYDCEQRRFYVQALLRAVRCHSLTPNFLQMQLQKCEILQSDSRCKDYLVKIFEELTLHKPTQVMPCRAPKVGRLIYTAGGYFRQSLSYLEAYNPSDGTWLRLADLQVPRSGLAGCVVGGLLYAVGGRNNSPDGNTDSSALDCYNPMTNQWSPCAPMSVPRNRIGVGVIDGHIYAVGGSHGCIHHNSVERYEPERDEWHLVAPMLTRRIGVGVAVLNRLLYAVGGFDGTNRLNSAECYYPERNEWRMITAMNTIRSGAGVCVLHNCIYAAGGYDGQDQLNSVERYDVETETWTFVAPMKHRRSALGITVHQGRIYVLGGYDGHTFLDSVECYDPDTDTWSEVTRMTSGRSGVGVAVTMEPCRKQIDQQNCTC
# Sequence of Kelch-like ECH-associated protein 1 (Homo sapiens) + Nuclear factor erythroid 2-related factor 2 (Homo sapiens) (Q16236 whole entry, looked up, the tested form may be a part): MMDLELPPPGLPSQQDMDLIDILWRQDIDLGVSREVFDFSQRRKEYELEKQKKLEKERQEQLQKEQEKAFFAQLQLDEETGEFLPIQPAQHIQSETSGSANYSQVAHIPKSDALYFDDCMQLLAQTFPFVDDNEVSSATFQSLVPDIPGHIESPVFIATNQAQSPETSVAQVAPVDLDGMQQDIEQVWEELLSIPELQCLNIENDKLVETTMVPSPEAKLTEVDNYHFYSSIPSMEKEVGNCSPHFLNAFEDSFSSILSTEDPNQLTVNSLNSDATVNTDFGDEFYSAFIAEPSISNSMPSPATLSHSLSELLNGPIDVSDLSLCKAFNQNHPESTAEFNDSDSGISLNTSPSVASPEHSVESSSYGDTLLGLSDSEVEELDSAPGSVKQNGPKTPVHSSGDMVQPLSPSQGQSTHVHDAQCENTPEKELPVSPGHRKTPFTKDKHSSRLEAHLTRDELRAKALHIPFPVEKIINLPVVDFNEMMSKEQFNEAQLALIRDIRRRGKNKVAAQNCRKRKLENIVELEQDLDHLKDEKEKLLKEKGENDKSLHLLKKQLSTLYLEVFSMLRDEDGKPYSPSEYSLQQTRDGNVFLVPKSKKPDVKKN
row,SMILES,"activity change, negative = inhibition"
1,Cc1cc(C)c2c(SC(C)C)nc(N)nc2n1,0.376% (inactive)
2,Cc1ccc(C2=CC(c3cccs3)n3nnnc3N2)cc1 (stereo not drawn),2.17% (inactive)
3,CCOC(=O)c1c(NC(=O)CN2CCN(S(=O)(=O)c3cc(Cl)ccc3Cl)CC2)sc(C(=O)N(C)C)c1C,-10.3% (inactive)
4,Cc1ccc(C2C3CN(C(C)C)CC=C3C(C#N)=C(N)C2(C#N)C#N)cc1 (stereo not drawn),-9.88% (inactive)
5,O=c1ccc2cc3c4c(c2o1)CCCN4CCC3,-45.4% (inactive)
6,O=C(NNc1ncnc2sccc12)c1ccc(Cl)cc1,6.87% (inactive)
7,CC(=O)Nc1ccc(NS(=O)(=O)c2ccc3c(c2)oc(=O)n3C)cc1,-3.36% (inactive)
8,O=C(CSc1nc2ccccc2c(=O)n1CCCN1CCOCC1)Nc1ccccc1OC(F)F,-1.34% (inactive)
9,CCC1OC23CCCCC2C(C#N)(C(=N)O3)C1(C#N)C#N (stereo not drawn),1.01% (inactive)
10,CN1CC=C2C(C#N)=C(N)C(C#N)(C#N)C(c3ccsc3)C2C1 (stereo not drawn),-0.634% (inactive)
11,CCOCCCn1c(=NC(=O)c2cccs2)c(C#N)cc2c(=O)n3cccc(C)c3nc21,6.08% (inactive)
12,CC(C)NC(=O)N(C)C[C@H]1Oc2ccc(NS(=O)(=O)c3cn(C)cn3)cc2C(=O)N([C@H](C)CO)C[C@@H]1C,-2.06% (inactive)
13,O=C(NCCOCc1ccc(Cl)cc1)c1ncn[nH]1,-12.4% (inactive)
14,CC1(C)CC(=O)C2=C(C1)OC(N)=C(C#N)C2c1ccccc1[N+](=O)[O-] (stereo not drawn),-23.5% (inactive)
15,CN(C)c1ccc(/C=N/NC(=O)CCC(=O)NCc2ccccc2)cc1,-5.52% (inactive)
16,O=C1c2ccccc2-c2onc3ccc(Oc4ccccc4)c1c23,100% (inactive)
17,O=S(=O)([O-])CCC[n+]1c(SCCCS(=O)(=O)O)sc2ccc(Cl)cc21,-4.67% (inactive)
18,CCOC(=O)c1c(=O)n(O)c2ccc(OC)cc2[n+]1[O-],-18.5% (inactive)
19,Cc1ccc(NC(=S)NCc2ccc(F)cc2)c(C)c1,17% (inactive)

row,SMILES,"activity change, negative = inhibition"
1,CNC(=O)C1CC(=O)N(c2ccc(OCC(=O)Nc3ccc(F)cc3)cc2)C1 (stereo not drawn),9.29% (inactive)
2,O=C1C(=Cc2ccco2)CCC1=Cc1ccco1,24.2% (inactive)
3,Cc1cccc(C)c1NC(=O)CSc1nnc(-c2ccco2)c(-c2ccco2)n1,-2.35% (inactive)
4,CC(C(=O)O)N1C(=O)/C(=C/C=C/c2ccco2)SC1=S (stereo not drawn),14.5% (inactive)
5,O=C(NNC(=O)c1ccc(Br)o1)c1csc(N2CCOCC2)n1,-2.33% (inactive)
6,COCCCN1C(=O)c2ccc(C(=O)Nc3ccc(C)cc3C)cc2C1=O,-4.5% (inactive)
7,CC(=O)N1CCN(S(=O)(=O)c2cccc(C(=O)NNC(=O)c3ccc(Br)cc3)c2)CC1,-2.07% (inactive)
8,CCn1nnnc1SCC(=O)N(C)C1CCS(=O)(=O)C1 (stereo not drawn),-6.23% (inactive)
9,O=C(CCCN1C(=O)/C(=C\c2ccco2)SC1=S)Nc1ccc(O)cc1C(=O)O,8.2% (inactive)
10,O=C(CN1C(=O)NC2(CCCC2)C1=O)Nc1ccc(C(F)(F)F)cc1,-3.78% (inactive)
11,CC(C)(C)c1cc[n+](-c2[nH]c(=O)sc2/C=N/NC([S-])=Nc2ccccc2)cc1,-18.6% (inactive)
12,O=S(=O)(Nc1ncccn1)c1ccc(NC(=S)NCc2cccnc2)cc1,-14.6% (inactive)
13,COc1ccc(-c2cc(C(F)(F)F)c3c(N)c(C(=O)NCCSC)sc3n2)cc1,11.6% (inactive)
14,O=C(Nc1ccccc1C(=O)N1CCCCCC1)c1ccc(F)cc1,-6.9% (inactive)
15,CC(OC(=O)c1ccc([N+](=O)[O-])o1)C(=O)NC1CCCCC1C (stereo not drawn),-13.6% (inactive)
16,CC1OC2(C)OC(=N)C1(C#N)C(C#N)(C#N)C2c1ccccc1 (stereo not drawn),-11.3% (inactive)
17,COc1cc(/C=C/C(=O)OCC(=O)c2ccc3c(c2)NC(=O)CO3)ccc1OC(F)F,29.3% (inactive)
18,Nc1c(Cl)ncnc1NCc1ccccc1,-12.4% (inactive)
19,O=C(NCc1ccc(Cl)cc1)c1cc(=O)[nH]c2ccccc12,-0.671% (inactive)
